About 83,000 compounds went through this panel and 20% of them were active in at least one assay; those are over-represented in the sample as a whole.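 Results are percent growth after 48 hours of single-concentration exposure. 100 means growth as in untreated cells, lower positive values show inhibition; negative values down to -100 show cell death.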 Values without a mark were called inactive. Active and inactive are the calls of the source. The calls were made as follows: active = growth percent below 10; inactive = the rest.
Columns and labels:
Test in all cases: NCI-60 one-dose screen, 48 h (100 = growth as untreated, 0 = no growth, -100 = all killed)
Conditions in all cases: 10 µM unless noted
BT-549 breast = tested on: BT-549 breast
MDA-MB-435 melanoma = tested on: MDA-MB-435 melanoma
SW-620 colon = tested on: SW-620 colon
MCF7 breast = tested on: MCF7 breast
HCT-116 colon = tested on: HCT-116 colon
HCC-2998 colon = tested on: HCC-2998 colon
KM12 colon = tested on: KM12 colon

c1ccc(-c2cn3ccnc3c(-c3ccc4c(c3)ncn4C3CCCCC3)n2)cc1
growth (BT-549 breast): 99.6%
growth (MDA-MB-435 melanoma): 99.5%
growth (SW-620 colon): 110%
growth (MCF7 breast): 84.1%
growth (HCT-116 colon): 96.2%
growth (HCC-2998 colon): 105%
growth (KM12 colon): 94.3%

CN(C)CCCn1c2c(c3cc(-c4cccc(S(N)(=O)=O)c4)ccc3c1=O)C(=O)c1ccccc1-2
growth (BT-549 breast): 76.1%
growth (MDA-MB-435 melanoma): 80.3%
growth (SW-620 colon): 36.8%
growth (MCF7 breast): 27.7%
growth (HCT-116 colon): -82.6% (active)
growth (HCC-2998 colon): 77.2%
growth (KM12 colon): 65.5%

COc1c(O)cc2oc3cc(O[C@@H]4OC(C)[C@@H](O)[C@H](O)C4O)c(CC=C(C)C)c(O)c3c(=O)c2c1CC=C(C)C (some centres undefined)
growth (BT-549 breast): 99.3%
growth (MDA-MB-435 melanoma): 97.9%
growth (SW-620 colon): 101%
growth (MCF7 breast): 76%
growth (HCT-116 colon): 94.1%
growth (HCC-2998 colon): 94.8%
growth (KM12 colon): 87.8%

COc1ccc(-n2cc(-c3ccc(Cl)c(Cl)c3)[nH]c2=O)cc1OC
growth (BT-549 breast): 94.2%
growth (MDA-MB-435 melanoma): 99.7%
growth (SW-620 colon): 73.5%
growth (MCF7 breast): 84.7%
growth (HCT-116 colon): 90.4%
growth (HCC-2998 colon): 96%
growth (KM12 colon): 95.3%

OCCNc1nc(NCCO)nc(Nc2ccc(C3=NN(c4cc(Cl)cc(Cl)c4)C(c4ccccc4)C3)cc2)n1 (centres undefined)
growth (BT-549 breast): 59.4%
growth (MDA-MB-435 melanoma): 49.5%
growth (SW-620 colon): 60%
growth (MCF7 breast): 16.3%
growth (HCT-116 colon): 33.8%
growth (HCC-2998 colon): 52.8%
growth (KM12 colon): 27.9%

COc1ccc(-c2nc(C#N)c(NCC(c3ccco3)N3CCCC3)o2)cc1 (centres undefined)
growth (BT-549 breast): 66.7%
growth (MDA-MB-435 melanoma): -23.5% (active)
growth (SW-620 colon): 27.3%
growth (MCF7 breast): 19.6%
growth (HCT-116 colon): 27%
growth (HCC-2998 colon): 67%
growth (KM12 colon): 33.8%

COc1ccc2c(c1)Oc1nc(N)c(C#N)c(N)c1C2Sc1ccc(O)cc1 (centres undefined)
growth (BT-549 breast): 92.4%
growth (MDA-MB-435 melanoma): 99.5%
growth (SW-620 colon): 68.6%
growth (MCF7 breast): 33.6%
growth (HCT-116 colon): 89.6%
growth (HCC-2998 colon): 98.5%
growth (KM12 colon): 97.9%

COC(=O)CCc1cc(O)c2c(c1)[C@@H](C(=O)OC)[C@H](c1ccc(O)c(O)c1)O2
growth (BT-549 breast): 51.7%
growth (MDA-MB-435 melanoma): 4.1% (active)
growth (SW-620 colon): 63.8%
growth (MCF7 breast): 23.7%
growth (HCT-116 colon): 59.5%
growth (HCC-2998 colon): 94.9%
growth (KM12 colon): 55.8%

COc1ccc(-c2cc(-c3nnc(SCC(=O)Nc4ccc(/C(C)=N\O)cc4)o3)c3ccccc3n2)cc1
growth (BT-549 breast): 108%
growth (MDA-MB-435 melanoma): 110%
growth (SW-620 colon): 105%
growth (MCF7 breast): 96.1%
growth (HCT-116 colon): 107%
growth (HCC-2998 colon): 101%
growth (KM12 colon): 101%

COc1ccc(-c2cs/c(=N\N=C\c3ccc(O)cc3O)n2/N=C/c2ccc(O)cc2O)cc1
growth (BT-549 breast): -10.4% (active)
growth (MDA-MB-435 melanoma): -32.8% (active)
growth (SW-620 colon): -51.3% (active)
growth (MCF7 breast): -11.5% (active)
growth (HCT-116 colon): -52.8% (active)
growth (HCC-2998 colon): 4.8% (active)
growth (KM12 colon): -51% (active)

Cc1cccc(C)c1Nc1nnc(-c2ccc(F)cc2)o1
growth (BT-549 breast): 107%
growth (MDA-MB-435 melanoma): 103%
growth (SW-620 colon): 98.1%
growth (MCF7 breast): 96.6%
growth (HCT-116 colon): 101%
growth (HCC-2998 colon): 99.4%
growth (KM12 colon): 89.2%

O=C(Nc1ccc2ncnc(Nc3cccc(C(F)(F)F)c3)c2c1)c1cccs1
growth (BT-549 breast): 71.8%
growth (MDA-MB-435 melanoma): 63.3%
growth (SW-620 colon): 27.7%
growth (MCF7 breast): 32.2%
growth (HCT-116 colon): 38.3%
growth (HCC-2998 colon): 62.8%
growth (KM12 colon): 49.6%

COc1ccc(C2CC(c3ccc(OC)cc3O)=NN2c2ccc(S(N)(=O)=O)cc2)cc1 (centres undefined)
growth (BT-549 breast): 58.2%
growth (MDA-MB-435 melanoma): 36.8%
growth (SW-620 colon): 50.6%
growth (MCF7 breast): 13.7%
growth (HCT-116 colon): 20.5%
growth (HCC-2998 colon): 54.4%
growth (KM12 colon): 23.7%

O=C1CC(c2ccc(O)c(O)c2)Oc2cc(O)c([C@@H]3O[C@H](CO)[C@@H](O)[C@H](O)[C@H]3O)c(O)c21 (some centres undefined)
growth (BT-549 breast): 102%
growth (MDA-MB-435 melanoma): 105%
growth (SW-620 colon): 98.4%
growth (MCF7 breast): 108%
growth (HCT-116 colon): 93.9%
growth (HCC-2998 colon): 108%
growth (KM12 colon): 109%

COc1ccc2[nH]c(=O)c(/C=C/C(=O)/C=C/c3ccc(O)c(OC)c3)cc2c1
growth (BT-549 breast): -22.8% (active)
growth (MDA-MB-435 melanoma): -30% (active)
growth (SW-620 colon): -24.8% (active)
growth (MCF7 breast): 13%
growth (HCT-116 colon): -86.7% (active)
growth (HCC-2998 colon): -74% (active)
growth (KM12 colon): -45% (active)

CCN(CC)CC#CCOC(=O)[C@]1(C)CCC[C@]2(C)[C@H]3C[C@H]4C(C(C)C)=C[C@]3(CC[C@H]21)[C@@H]1C(=O)CCC(=O)[C@@H]14
growth (BT-549 breast): 63.7%
growth (MDA-MB-435 melanoma): 74%
growth (SW-620 colon): 55.1%
growth (MCF7 breast): 25.1%
growth (HCT-116 colon): 35.8%
growth (HCC-2998 colon): 75%
growth (KM12 colon): 51.9%

COc1cc(C(=O)Nc2cc(O)c(C/C=C(\C)CCC=C(C)C)c(O)c2)cc2c1O[C@]1(C)CC[C@@H](O)C(C)(C)[C@H]1C2
growth (BT-549 breast): 18.4%
growth (MDA-MB-435 melanoma): 17.1%
growth (SW-620 colon): 4.02% (active)
growth (MCF7 breast): 10.2%
growth (HCT-116 colon): 13.2%
growth (HCC-2998 colon): 23.2%
growth (KM12 colon): 13.3%

COc1cc2c(cc1OC)C(Sc1ccc(Cl)cc1)c1c(nc(N)c(C#N)c1N)O2 (centres undefined)
growth (BT-549 breast): 1.72% (active)
growth (MDA-MB-435 melanoma): -43.8% (active)
growth (SW-620 colon): -63.1% (active)
growth (MCF7 breast): -52.2% (active)
growth (HCT-116 colon): -70.6% (active)
growth (HCC-2998 colon): -48.1% (active)
growth (KM12 colon): -27.8% (active)

COc1cc(/C=N/Nc2nc(-c3ccc(F)cc3)c(C#N)c(N3CCOCC3)n2)ccc1O
growth (BT-549 breast): 94.3%
growth (MDA-MB-435 melanoma): 97%
growth (SW-620 colon): 95%
growth (MCF7 breast): 93.2%
growth (HCT-116 colon): 96.8%
growth (HCC-2998 colon): 117%
growth (KM12 colon): 103%

C=C1C(=O)O[C@H]2[C@H]1CC/C(COC(=O)/C=C/c1cccnc1)=C\CC[C@@]1(C)O[C@@H]21
growth (BT-549 breast): 20.5%
growth (MDA-MB-435 melanoma): 27.7%
growth (SW-620 colon): -32% (active)
growth (MCF7 breast): 11.9%
growth (HCT-116 colon): -66.3% (active)
growth (HCC-2998 colon): 94.8%
growth (KM12 colon): 79.4%

CCOC(=O)c1c(-c2ccc(O)cc2)c(C#N)c2c(C#N)c(N)nn2c1N
growth (BT-549 breast): 60.9%
growth (MDA-MB-435 melanoma): 1.63% (active)
growth (SW-620 colon): 42.6%
growth (MCF7 breast): 31.5%
growth (HCT-116 colon): 67.6%
growth (HCC-2998 colon): 80.9%
growth (KM12 colon): 47.5%

CC(C)C1=C[C@@]23CC[C@H]4[C@](C)(COCCC#N)CCC[C@]4(C)[C@H]2C[C@@H]1[C@@H]1[C@H]3[C@@H](OCCC#N)CC[C@@H]1OCCC#N
growth (BT-549 breast): 39.4%
growth (MDA-MB-435 melanoma): 40.1%
growth (SW-620 colon): 47.4%
growth (MCF7 breast): 9.61% (active)
growth (HCT-116 colon): 24.6%
growth (HCC-2998 colon): 44.4%
growth (KM12 colon): 32.7%

CCOc1ccccc1C(=O)/C=C/c1cc2ccccc2[nH]c1=O
growth (BT-549 breast): -19.2% (active)
growth (MDA-MB-435 melanoma): 5.11% (active)
growth (SW-620 colon): 4.2% (active)
growth (MCF7 breast): 3.4% (active)
growth (HCT-116 colon): -64.7% (active)
growth (HCC-2998 colon): -97.6% (active)
growth (KM12 colon): -45.3% (active)

COc1cc(C)ccc1Oc1nc(Nc2ccc(N3CCOCC3)cc2)ncc1N=Cc1cc(C(F)(F)F)cc(C(F)(F)F)c1
growth (BT-549 breast): 89.4%
growth (MDA-MB-435 melanoma): 65.1%
growth (SW-620 colon): 80.5%
growth (MCF7 breast): 46.4%
growth (HCT-116 colon): 47.6%
growth (HCC-2998 colon): 91.6%
growth (KM12 colon): 55.3%

CCO/C=N/S(=O)(=O)c1cc2c(cc1Cl)NC=NS2(=O)=O
growth (BT-549 breast): 101%
growth (MDA-MB-435 melanoma): 97.5%
growth (SW-620 colon): 94.9%
growth (MCF7 breast): 96.2%
growth (HCT-116 colon): 103%
growth (HCC-2998 colon): 102%
growth (KM12 colon): 107%

CC(C)NS(=O)(=O)c1cccc(-c2ccc3c(=O)n(CCCN)c4c(c3c2)C(=O)c2ccccc2-4)c1
growth (BT-549 breast): 99.8%
growth (MDA-MB-435 melanoma): 107%
growth (SW-620 colon): 92.4%
growth (MCF7 breast): 101%
growth (HCT-116 colon): 96.6%
growth (HCC-2998 colon): 105%
growth (KM12 colon): 98.9%

Cc1cc(C)c2nc(Nc3nc(C)c(C)c(=O)[nH]3)nc(C)c2c1
growth (BT-549 breast): 9.69% (active)
growth (MDA-MB-435 melanoma): 15.7%
growth (SW-620 colon): 9.96% (active)
growth (MCF7 breast): 3.09% (active)
growth (HCT-116 colon): 3.76% (active)
growth (HCC-2998 colon): 21.9%
growth (KM12 colon): 11.3%

Reference: PubChem BioAssay (NCI)
